The source of these data is PubChem BioAssay AID743279 (National Center for Advancing Translational Sciences (NCATS), 2014).

About 17,000 (4.7%) of roughly 360,000 compounds were called active. Inconclusive results (about 5%) are left out. Cut-off read from the data, not from the text of the source: active = activity change below about -50%; inconclusive = mostly about -30% to -49%; inactive = weaker than that. Shown is part of a subset that was picked to be rich in actives.
% is set by controls: 0 for no effect and ±100 for the full control effect.

The nature of the assay: qHTS for Inhibitors of Inflammasome Signaling: IL-1-beta AlphaLISA Primary Screen. The settings on record: THP-1 LPS/ATP IL-1B secretion, 16 h, at 57.5 µM, hits give low values. An outline of the steps:
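Secreted IL-1B measured by AlphaLISA bead assay after 16 h compound exposure of THP-1 cells; compounds (final up to 57.5 uM) added 1 h before LPS (250 ng/mL) and ATP (1.25 mM) stimulation; lower signal means less secretion.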
(In qHTS, concentration-response curves come from the screen itself.)
In the case of `COc1ccc(CNCCc2c[nH]c3ccccc23)cc1OC`, the activity change is -24.9% (inactive).

Regarding `Cc1ccc(OC(=O)N(C)C[C@@H]2OCc3cnnn3CCCC(=O)N([C@H](C)CO)C[C@@H]2C)cc1`, the activity change is 37.1% (inactive).

Take `CSCCC(c1nnnn1C(C)(C)C)N1CCC(n2c(=O)[nH]c3ccccc32)CC1` (stereo not drawn): the activity change was -2.99% (inactive).

In the case of `CCC1(C)CC(CCNCc2ccc(N(C)C)cc2)(c2ccc(F)cc2)CCO1` (stereo not drawn), the activity change was -72.1% (active).

As to `COC1C(O)C(C)OC(OC2CCC3(C=O)C(CCC4C3CCC3(C)C(C5=CC(=O)OC5)CCC43O)C2)C1O` (stereo not drawn), the activity change is -68% (active).

For `COC(=O)C1=C(c2ccc(OCc3ccccc3)cc2)C[C@@H]2CC[C@H]1N2C(=O)NCc1cccc(F)c1`, the activity change is -12.8% (inactive).

Turning to `O=c1c2ccccc2nc(-c2ccccc2)n1-c1ccccn1`, the activity change is 17.2% (inactive).

`CC(C)c1ccc(OCC(=O)N2CCCN(C)CC2)cc1`: the activity change was -17.5% (inactive).

For the compound `CC(=O)NCC1=C(c2ccc3ccccc3c2)C[C@@H]2CC[C@H]1N2Cc1ccco1`, the activity change was -3.75% (inactive).

On to `CC(Cc1ccccc1)NCCC(c1ccccc1)c1ccccc1` (stereo not drawn), for which the activity change was -64.4% (active).

As for `O=c1[nH]c2ccccc2n1C1CCN(C(c2ccccc2)c2nnnn2Cc2ccccc2)CC1` (stereo not drawn), the activity change was -56.7% (active).

With `O=C(COC(=O)c1ccccc1)Nc1ccc(Cl)cc1C(=O)c1ccccc1`, the activity change was 15.9% (inactive).

Turning to `C[C@H]1CN([C@@H](C)CO)C(=O)CCCn2nncc2CO[C@H]1CN(C)C(=O)Oc1ccccc1`, the activity change was 16.8% (inactive).

For the compound `S=C(NCCc1ccccc1)N1Cc2cc(N3CCOCC3)ccc2-n2nncc2C1`, the activity change was -27% (inactive).

As to `NCCc1ccc(S(=O)(=O)F)cc1`, the activity change is 13% (inactive).

For the compound `C[N+]12CN3CN(CN(C3)C1)C2`, the activity change is 1.54% (inactive).

Consider `COc1ccc(-c2nc(CS(=O)CC(=O)N3CCC4(CC3)OCCO4)c(C)o2)cc1` (stereo not drawn), for which the activity change was -1.15% (inactive).

Regarding `O=C(c1cc2nc(-c3ccccc3)cc(-c3ccccc3)n2n1)N1CCC2(CC1)OCCO2`, the activity change was -87.9% (active).

`CCOC(=O)C1(c2ccccc2)CCN(CC(O)c2ccc(NC(C)=O)cc2)CC1` (stereo not drawn): the activity change is -10.2% (inactive).

Consider `COC(=O)C1=C(c2ccc(OCc3ccccc3)cc2)C[C@@H]2CC[C@H]1N2C(=O)NCc1ccc(Cl)cc1`, for which the activity change is 4.2% (inactive).

Take `c1cncc(CNC2=NCCC2)c1`: the activity change was 34.2% (inactive).

Regarding `Cn1cc(C(=O)OCC(=O)N2CCCC2)c2ccccc21`, the activity change is -12.4% (inactive).

Take `CC(C)(C)[C@]1(O)C[C@@H]2OC(=O)C[C@@]23C(=O)O[C@@H]2OC(=O)[C@H](O)[C@]213`: the activity change was -4.02% (inactive).

Turning to `C[C@]12CCCCC1=CC(=O)C1C2CC[C@@]2(C)C1C[C@@H](F)[C@@H]2O` (stereo partly drawn), the activity change was 0.0265% (inactive).

As to `CC(=CCOc1ccc2ccc(=O)oc2c1)C1=CC(=O)C(C)(C)O1`, the activity change was -91.3% (active).

Consider `CC1=C(C(=O)Nc2ccccc2)S(=O)(=O)CCO1`, for which the activity change is -86.7% (active).

Consider `Cc1ccc(C(C)C)c(OCC(=O)N2CCN(CC(=O)N3CCOCC3)CC2)c1`, for which the activity change was -9.54% (inactive).

Take `COc1cc(-n2c(=S)[nH]c3ccc(C)cc3c2=O)c(Cl)cc1Cl`: the activity change is 71.7% (inactive).

Regarding `CC(c1ccccc1)(c1ccccc1)c1ccncc1`, the activity change was -63.6% (active).

Take `COc1ccc(-n2nnnc2C(c2cccc3ccccc23)N2CCC(n3c(=O)[nH]c4ccccc43)CC2)cc1` (stereo not drawn): the activity change is -8.75% (inactive).

In the case of `O=C1C2CCN(CC2)C1(CO)CO`, the activity change was -9.66% (inactive).

In the case of `COc1ccc(-c2nn(CCC#N)cc2C(=O)O)cc1`, the activity change is 10.5% (inactive).

As for `c1cc2c(c(NC3=NCCCS3)c1)CCCC2`, the activity change was -2.25% (inactive).

With `O=C1/C(=C\c2ccc3c(c2)OCO3)N2CCC1CC2`, the activity change is -14.8% (inactive).

`COc1ccc2c(c1)NP(=S)(c1ccccc1)N2` (stereo not drawn): the activity change is -12.5% (inactive).

`CC(C)CN1Cc2cc(N3CCCCC3)ccc2-n2nncc2C1`: the activity change is -4.66% (inactive).

As to `CC(=O)OC1C2(CC3N4C(=O)C5(CO)SSC4(CC31O)C(=O)N5C)OC(C)C(C)(C)C2=O` (stereo not drawn), the activity change was -104% (active).

Turning to `COc1cc(C(=O)N2Cc3ccc(Br)cc3-n3nncc3C2)cc(OC)c1OC`, the activity change was -13.4% (inactive).

With `COc1ccc(CNCCc2ccc3c(c2)OCO3)c(OC)c1OC`, the activity change was -11.8% (inactive).

As to `CC(Cc1ccccc1)NC=O` (stereo not drawn), the activity change is 16% (inactive).

For `CC1([N+](=O)[O-])COP(=O)(Nc2ccc(F)cc2)OC1` (stereo not drawn), the activity change was 15.6% (inactive).

In the case of `COc1ccc(C2C=C(C)Oc3c2c(=O)oc2ccccc32)cc1OC` (stereo not drawn), the activity change was 7.28% (inactive).

In the case of `CN1CCN(/N=C/c2c[nH]c3ccccc23)CC1`, the activity change was 7.92% (inactive).
